For assay [1], the target named is Ribosomal protein S6 kinase alpha-6 (Homo sapiens) (UniProt Q9UK32). Particulars: at 1 µM.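 Also: each value is a mean inhibition of RSK4 from a GSK PKIS panel screen.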
Assay [2] has as its target T1, Serine/threonine-protein kinase Sgk1 (Homo sapiens) (UniProt O00141).
T1 sequence (whole entry): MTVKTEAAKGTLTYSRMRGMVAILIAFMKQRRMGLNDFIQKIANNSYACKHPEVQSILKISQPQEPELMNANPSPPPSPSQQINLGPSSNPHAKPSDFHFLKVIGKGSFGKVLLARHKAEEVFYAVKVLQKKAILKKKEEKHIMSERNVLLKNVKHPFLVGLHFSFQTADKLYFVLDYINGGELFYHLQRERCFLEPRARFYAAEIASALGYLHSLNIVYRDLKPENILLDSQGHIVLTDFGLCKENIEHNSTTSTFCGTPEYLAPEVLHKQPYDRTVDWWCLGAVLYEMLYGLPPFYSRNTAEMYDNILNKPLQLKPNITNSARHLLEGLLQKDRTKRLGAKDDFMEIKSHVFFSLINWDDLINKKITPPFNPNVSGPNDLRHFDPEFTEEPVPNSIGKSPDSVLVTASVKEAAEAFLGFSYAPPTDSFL
Particulars: at 0.1 µM.

For assay [3], the target named is T1, Serine/threonine-protein kinase Sgk1 (Homo sapiens). To be noted: at 1 µM.
The target in assay [4] is T2, Serine/threonine-protein kinase Sgk2 (Homo sapiens) (UniProt Q9HBY8).
T2 sequence (whole entry): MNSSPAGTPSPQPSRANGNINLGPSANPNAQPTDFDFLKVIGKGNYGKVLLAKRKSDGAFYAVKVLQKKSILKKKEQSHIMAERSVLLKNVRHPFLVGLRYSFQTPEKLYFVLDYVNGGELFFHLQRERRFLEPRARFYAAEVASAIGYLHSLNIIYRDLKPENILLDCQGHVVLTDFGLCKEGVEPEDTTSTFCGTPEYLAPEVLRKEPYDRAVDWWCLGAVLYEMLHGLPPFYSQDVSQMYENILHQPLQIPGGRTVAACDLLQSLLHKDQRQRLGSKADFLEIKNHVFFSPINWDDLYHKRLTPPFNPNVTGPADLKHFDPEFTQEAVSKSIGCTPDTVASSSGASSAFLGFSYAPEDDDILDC
To be noted: at 0.1 µM.

The target in assay [5] is T2, Serine/threonine-protein kinase Sgk2 (Homo sapiens). To be noted: at 1 µM.
The target of assay [6] is T3, Serine/threonine-protein kinase Sgk3 (Homo sapiens) (UniProt Q96BR1).
T3 sequence (whole entry): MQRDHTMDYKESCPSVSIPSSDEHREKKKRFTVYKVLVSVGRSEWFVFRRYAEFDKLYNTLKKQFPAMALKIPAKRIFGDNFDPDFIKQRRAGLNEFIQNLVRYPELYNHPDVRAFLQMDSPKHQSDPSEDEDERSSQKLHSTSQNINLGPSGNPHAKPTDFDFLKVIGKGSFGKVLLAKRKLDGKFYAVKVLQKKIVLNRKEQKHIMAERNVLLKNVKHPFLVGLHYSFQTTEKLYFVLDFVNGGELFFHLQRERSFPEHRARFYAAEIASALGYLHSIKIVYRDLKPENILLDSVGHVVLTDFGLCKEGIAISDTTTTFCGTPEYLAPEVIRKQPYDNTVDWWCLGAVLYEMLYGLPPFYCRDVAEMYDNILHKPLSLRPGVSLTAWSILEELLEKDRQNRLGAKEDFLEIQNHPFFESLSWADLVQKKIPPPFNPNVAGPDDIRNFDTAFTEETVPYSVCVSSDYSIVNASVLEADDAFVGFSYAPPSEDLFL
To be noted: at 0.1 µM.

Assay [7] concerns the target T3, Serine/threonine-protein kinase Sgk3 (Homo sapiens). To be noted: at 1 µM.
The target of assay [8] is 5'-AMP-activated protein kinase catalytic subunit alpha-1 (Homo sapiens) (UniProt Q13131). Particulars: at 0.1 µM.
For assay [9] the target is unchanged. To be noted: at 1 µM.
Assay [10] has as its target 5'-AMP-activated protein kinase catalytic subunit alpha-2 (Homo sapiens) (UniProt P54646). To be noted: at 0.1 µM.
Assay [11] shares this target. Particulars: at 1 µM.
Assay [12] deals with T4, NUAK family SNF1-like kinase 1 (Homo sapiens) (UniProt O60285).
T4 sequence (whole entry): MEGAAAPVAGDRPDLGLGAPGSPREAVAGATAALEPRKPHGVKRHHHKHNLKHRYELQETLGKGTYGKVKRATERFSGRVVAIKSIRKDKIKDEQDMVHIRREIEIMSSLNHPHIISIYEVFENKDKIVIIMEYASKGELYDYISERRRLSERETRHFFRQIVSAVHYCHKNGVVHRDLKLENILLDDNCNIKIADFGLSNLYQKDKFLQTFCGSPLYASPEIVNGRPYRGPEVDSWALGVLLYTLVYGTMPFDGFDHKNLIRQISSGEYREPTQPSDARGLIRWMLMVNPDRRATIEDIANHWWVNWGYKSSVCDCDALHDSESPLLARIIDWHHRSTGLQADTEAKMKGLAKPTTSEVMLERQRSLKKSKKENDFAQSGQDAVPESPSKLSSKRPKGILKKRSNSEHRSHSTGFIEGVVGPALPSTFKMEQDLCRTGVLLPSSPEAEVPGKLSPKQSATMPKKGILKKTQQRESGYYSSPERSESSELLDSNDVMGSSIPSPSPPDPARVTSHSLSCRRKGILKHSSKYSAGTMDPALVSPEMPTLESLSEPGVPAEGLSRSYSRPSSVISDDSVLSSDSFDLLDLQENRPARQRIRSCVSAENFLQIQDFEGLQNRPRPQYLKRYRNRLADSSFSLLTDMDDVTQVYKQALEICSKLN
Particulars: at 0.1 µM.

The target of assay [13] is T4, NUAK family SNF1-like kinase 1 (Homo sapiens). Particulars: at 1 µM.
The target in assay [14] is T5, Serine/threonine-protein kinase BRSK1 (Homo sapiens) (UniProt Q8TDC3).
T5 sequence (whole entry): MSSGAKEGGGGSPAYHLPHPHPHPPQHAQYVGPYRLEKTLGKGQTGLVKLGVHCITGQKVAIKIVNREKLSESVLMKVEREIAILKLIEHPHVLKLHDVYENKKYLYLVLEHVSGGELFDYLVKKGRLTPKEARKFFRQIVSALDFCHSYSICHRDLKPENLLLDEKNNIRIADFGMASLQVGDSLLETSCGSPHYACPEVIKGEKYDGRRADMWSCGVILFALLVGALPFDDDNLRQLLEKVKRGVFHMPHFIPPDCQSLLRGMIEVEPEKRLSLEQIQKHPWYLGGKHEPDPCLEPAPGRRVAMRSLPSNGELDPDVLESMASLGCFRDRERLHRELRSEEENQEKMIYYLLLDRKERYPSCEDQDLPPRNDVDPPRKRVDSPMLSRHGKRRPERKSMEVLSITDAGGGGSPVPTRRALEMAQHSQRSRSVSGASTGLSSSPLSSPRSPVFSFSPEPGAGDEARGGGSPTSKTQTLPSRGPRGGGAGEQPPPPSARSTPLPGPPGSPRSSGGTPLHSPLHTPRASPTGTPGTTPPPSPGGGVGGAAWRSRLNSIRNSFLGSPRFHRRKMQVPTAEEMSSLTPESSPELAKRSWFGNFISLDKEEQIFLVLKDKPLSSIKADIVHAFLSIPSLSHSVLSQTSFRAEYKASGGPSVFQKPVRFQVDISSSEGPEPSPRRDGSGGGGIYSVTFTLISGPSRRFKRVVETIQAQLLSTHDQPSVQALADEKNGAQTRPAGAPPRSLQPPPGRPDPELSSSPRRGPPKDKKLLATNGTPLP
Particulars: at 0.1 µM.

For assay [15], the target named is T5, Serine/threonine-protein kinase BRSK1 (Homo sapiens). To be noted: at 1 µM.
For assay [16], the target named is T6, Serine/threonine-protein kinase BRSK2 (Homo sapiens) (UniProt Q8IWQ3).
T6 sequence (whole entry): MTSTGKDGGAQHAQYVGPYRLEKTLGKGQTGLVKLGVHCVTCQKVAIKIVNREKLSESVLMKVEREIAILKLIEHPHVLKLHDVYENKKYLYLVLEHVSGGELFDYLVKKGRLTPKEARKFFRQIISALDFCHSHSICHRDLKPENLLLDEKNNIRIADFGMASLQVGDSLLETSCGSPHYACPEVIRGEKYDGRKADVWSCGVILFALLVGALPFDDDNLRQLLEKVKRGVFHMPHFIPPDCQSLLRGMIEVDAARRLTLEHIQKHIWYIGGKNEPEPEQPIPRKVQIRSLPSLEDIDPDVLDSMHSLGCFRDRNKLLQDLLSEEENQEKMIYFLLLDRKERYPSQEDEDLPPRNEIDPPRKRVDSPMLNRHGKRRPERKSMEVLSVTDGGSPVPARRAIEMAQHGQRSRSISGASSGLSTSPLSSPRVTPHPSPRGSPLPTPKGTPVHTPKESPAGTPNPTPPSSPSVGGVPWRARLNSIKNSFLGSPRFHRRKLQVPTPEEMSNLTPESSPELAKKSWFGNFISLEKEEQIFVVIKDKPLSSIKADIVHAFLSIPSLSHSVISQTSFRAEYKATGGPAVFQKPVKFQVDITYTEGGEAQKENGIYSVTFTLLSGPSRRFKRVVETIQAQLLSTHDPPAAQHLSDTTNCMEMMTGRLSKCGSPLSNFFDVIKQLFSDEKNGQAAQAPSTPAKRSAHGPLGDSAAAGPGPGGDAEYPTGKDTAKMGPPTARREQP
To be noted: at 0.1 µM.

Assay [17] concerns the target T6, Serine/threonine-protein kinase BRSK2 (Homo sapiens). Particulars: at 1 µM.
In assay [18] the target is Calcium/calmodulin-dependent protein kinase type 1D (Homo sapiens) (UniProt Q8IU85). To be noted: at 0.1 µM.
For assay [19] the target is unchanged. Particulars: at 1 µM.
Assay [20] has as its target Calcium/calmodulin-dependent protein kinase type II subunit alpha (Homo sapiens) (UniProt Q9UQM7). Particulars: at 0.1 µM.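 Also: reported values are averages (mean inhibition of CAMK2A).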

Chain of Calcium/calmodulin-dependent protein kinase type 1D (Homo sapiens) (Q8IU85 whole entry, looked up): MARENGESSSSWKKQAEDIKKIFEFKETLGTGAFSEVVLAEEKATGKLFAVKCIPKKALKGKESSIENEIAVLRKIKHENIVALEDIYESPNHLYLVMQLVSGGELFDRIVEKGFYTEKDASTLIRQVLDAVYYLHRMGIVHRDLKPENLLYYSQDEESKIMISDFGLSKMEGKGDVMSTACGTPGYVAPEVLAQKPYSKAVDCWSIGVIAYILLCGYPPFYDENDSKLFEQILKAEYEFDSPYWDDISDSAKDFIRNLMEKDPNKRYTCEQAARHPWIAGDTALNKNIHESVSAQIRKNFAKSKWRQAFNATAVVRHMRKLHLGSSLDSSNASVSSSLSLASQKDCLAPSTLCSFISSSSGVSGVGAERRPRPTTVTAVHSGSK
Chain of 5'-AMP-activated protein kinase catalytic subunit alpha-2 (Homo sapiens) (P54646 whole entry, looked up): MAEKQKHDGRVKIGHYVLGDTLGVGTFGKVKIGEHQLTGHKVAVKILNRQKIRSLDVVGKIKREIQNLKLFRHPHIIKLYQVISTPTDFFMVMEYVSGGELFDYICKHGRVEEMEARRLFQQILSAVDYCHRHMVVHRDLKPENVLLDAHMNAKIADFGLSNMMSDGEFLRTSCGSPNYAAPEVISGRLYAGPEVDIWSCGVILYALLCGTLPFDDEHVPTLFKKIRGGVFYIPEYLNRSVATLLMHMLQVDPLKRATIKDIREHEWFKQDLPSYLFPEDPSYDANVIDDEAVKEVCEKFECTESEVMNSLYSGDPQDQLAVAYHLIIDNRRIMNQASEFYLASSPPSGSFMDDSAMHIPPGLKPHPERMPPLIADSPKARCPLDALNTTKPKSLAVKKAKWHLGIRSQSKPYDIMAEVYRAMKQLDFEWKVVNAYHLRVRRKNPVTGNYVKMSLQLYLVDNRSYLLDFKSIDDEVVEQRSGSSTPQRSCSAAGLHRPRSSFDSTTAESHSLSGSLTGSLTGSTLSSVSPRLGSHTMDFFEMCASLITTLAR
Chain of Ribosomal protein S6 kinase alpha-6 (Homo sapiens) (Q9UK32 whole entry): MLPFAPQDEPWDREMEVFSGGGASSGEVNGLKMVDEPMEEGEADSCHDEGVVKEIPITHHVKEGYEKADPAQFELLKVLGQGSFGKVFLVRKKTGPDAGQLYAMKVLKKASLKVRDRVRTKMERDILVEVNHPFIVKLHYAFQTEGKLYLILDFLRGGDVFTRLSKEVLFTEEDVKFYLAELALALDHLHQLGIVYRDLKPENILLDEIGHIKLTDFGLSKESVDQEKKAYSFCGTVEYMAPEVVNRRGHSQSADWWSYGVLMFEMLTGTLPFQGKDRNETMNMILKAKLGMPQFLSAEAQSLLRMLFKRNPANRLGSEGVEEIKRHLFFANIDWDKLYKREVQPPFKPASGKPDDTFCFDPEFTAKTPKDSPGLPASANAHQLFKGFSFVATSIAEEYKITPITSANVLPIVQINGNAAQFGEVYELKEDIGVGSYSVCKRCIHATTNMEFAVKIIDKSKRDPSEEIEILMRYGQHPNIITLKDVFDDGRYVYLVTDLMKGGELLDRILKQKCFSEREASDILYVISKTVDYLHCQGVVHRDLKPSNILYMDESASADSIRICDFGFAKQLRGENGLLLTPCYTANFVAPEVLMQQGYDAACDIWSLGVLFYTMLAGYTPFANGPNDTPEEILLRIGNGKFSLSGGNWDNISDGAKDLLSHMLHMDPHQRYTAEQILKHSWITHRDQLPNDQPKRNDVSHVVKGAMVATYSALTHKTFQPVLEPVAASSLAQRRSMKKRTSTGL
Chain of 5'-AMP-activated protein kinase catalytic subunit alpha-1 (Homo sapiens) (Q13131 whole entry, looked up): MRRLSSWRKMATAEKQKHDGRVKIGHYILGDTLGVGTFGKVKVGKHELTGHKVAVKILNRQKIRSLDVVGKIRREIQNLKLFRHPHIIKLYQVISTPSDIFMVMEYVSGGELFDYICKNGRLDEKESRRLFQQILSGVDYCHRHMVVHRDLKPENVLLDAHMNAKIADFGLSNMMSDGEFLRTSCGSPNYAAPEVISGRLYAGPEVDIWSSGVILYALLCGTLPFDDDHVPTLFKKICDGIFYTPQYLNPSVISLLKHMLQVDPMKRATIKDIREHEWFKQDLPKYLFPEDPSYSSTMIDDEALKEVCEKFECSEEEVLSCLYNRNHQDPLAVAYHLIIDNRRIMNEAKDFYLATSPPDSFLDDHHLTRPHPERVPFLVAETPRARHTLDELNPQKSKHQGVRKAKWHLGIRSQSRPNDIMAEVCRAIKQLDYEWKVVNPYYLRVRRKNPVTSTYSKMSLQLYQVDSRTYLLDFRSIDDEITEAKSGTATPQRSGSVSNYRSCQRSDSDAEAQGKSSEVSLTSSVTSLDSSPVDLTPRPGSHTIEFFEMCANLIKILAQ
Chain of Calcium/calmodulin-dependent protein kinase type II subunit alpha (Homo sapiens) (Q9UQM7 whole entry): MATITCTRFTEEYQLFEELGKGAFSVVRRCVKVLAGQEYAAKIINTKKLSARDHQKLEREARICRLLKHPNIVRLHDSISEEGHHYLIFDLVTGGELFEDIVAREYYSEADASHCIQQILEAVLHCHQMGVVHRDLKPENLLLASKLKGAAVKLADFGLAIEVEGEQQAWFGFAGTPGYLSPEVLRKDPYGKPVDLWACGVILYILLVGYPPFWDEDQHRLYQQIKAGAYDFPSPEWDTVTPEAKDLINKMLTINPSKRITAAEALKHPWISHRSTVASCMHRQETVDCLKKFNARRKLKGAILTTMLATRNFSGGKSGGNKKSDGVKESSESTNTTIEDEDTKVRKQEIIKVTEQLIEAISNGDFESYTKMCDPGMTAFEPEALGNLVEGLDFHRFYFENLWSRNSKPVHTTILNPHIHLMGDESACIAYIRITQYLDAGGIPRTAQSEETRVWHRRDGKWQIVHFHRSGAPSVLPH

In general, inhibition refers to the relative decrease from the control value, in per cent. As to `NS(=O)(=O)c1ccc(-c2ccc3c(NC(=O)C4CC4)n[nH]c3c2)cc1`, the inhibition in assay [1] was 3.54%; in [2], 0.35%; in assay [3] it was 14.6%; in assay [4] it was -0.5%; in [5], 3.35%; in [6] it was -0.5%. Besides, the inhibition in [7] was -1.93%; in assay [8], 2.61%; in assay [9], 2.22%; in assay [10], -0.68%; in assay [11] it was 5.62%; in assay [12], 3.06%. The inhibition in [13] was 8.32%; in assay [14], 3.64%; in assay [15], 6.53%; in assay [16] it was 4.08%; in [17], 7.2%; in [18] it was -1.85%. Further, the inhibition in assay [19] was 0.84%; in assay [20], 3.17%.

Regarding `NC(=O)c1sc(-n2cnc3cc(C(F)(F)F)ccc32)cc1OCc1ccccc1Br`, the inhibition was 1.95% in assay [1]; 1.54% in [2]; 2.43% in assay [3]; 0.68% in assay [4]; -0.08% in assay [5]; -0.31% in [6]. For the same compound, the inhibition in assay [7] is 4.18%; in assay [8], 2.29%; in assay [9], 2.17%; in assay [10], 2.18%; in assay [11], 4.05%; in assay [12], -0.04%. The inhibition is 2.91% in assay [13]; 1.16% in assay [14]; 3.25% in [15]; 2.43% in [16]; 8.5% in assay [17]; 0.11% in [18]. Besides, the inhibition came out at 1.53% in assay [19] and 2.4% in [20].

For the compound `Nc1nonc1-c1nc2cnccc2n1C1CCCCC1`, the inhibition in [1] turned out to be 30.9%; in [2], 1.2%; in assay [3], 13.2%; in assay [4] it was 5.9%; in [5], 40.5%; in [6], 7.01%. Further, the inhibition in assay [7] is 41.7%; in [8], 0.66%; in assay [9] it was 5.36%; in assay [10], -0.2%; in assay [11], 3.46%; in [12], 0.83%. Further, the inhibition was 6.7% in assay [13]; -0.55% in [14]; 4.25% in [15]; 0.61% in [16]; 6.14% in assay [17]; 0.69% in assay [18]. In addition, the values for the inhibition in assay [19] and in [20] were 1.22% and -2.67%, respectively.

On to `COc1cc2c(cc1Nc1nc(Nc3ccsc3C(N)=O)c3cc[nH]c3n1)N(C(=O)CN(C)C)CCC2`, for which the inhibition was 16.4% in [1]; 3.82% in [2]; 2.11% in assay [3]; 2.89% in assay [4]; 2.84% in assay [5]; -0.08% in assay [6]. Besides, the inhibition in [7] is -0.04%; in [8], 1.03%; in [9], -0.4%; in assay [10], 0.93%; in assay [11], 2.09%; in [12] it was 1.84%. Also, the inhibition in assay [13] was 1.85%; in assay [14], 0.07%; in assay [15] it was 1.57%; in assay [16], 0.73%; in assay [17], -0.28%; in [20] it was -4.48%.

(Values after ChEMBL document CHEMBL1961873, “Compounds: GSK PKIS; Assays: Nanosyn kinase panel” (2012).)
